Shiga toxin inh: A qHTS for Small Molecule Inhibitors of Shiga Toxin | Vero cells, Shiga toxin protein synthesis inhibition reporter | inhibition, % at 38.7 µM | 290,000 compounds, 9.2% hits | AID 2315, 2010; in the data active = inhibition mostly above about 28%, no sharp cut-off; inactive = mostly below about 43%
Marburg entry inh: qHTS for inhibitors of binding or entry into cells for Marburg Virus. Potency, µM (doses to about 37.8 µM), actives largely listed as inhibitors. Marburg virus pseudotyped entry inhibition, cell reporter. 300,000 compounds, 1.8% hits. AID 540276, 2011; calls by dose curve; tested in HEK293 cells
CHX counter: Cycloheximide Counterscreen for Small Molecule Inhibitors of Shiga Toxin; cell reporter, cycloheximide protein synthesis inhibition counterscreen; max response, %; 300,000 compounds, 12% hits; in the data active = max response mostly above about 13%, no sharp cut-off; inactive = mostly below about 14%; note: read at 38.3 µM for the half of the compounds with a filed dose
Pf growth 48h: Primary qHTS for delayed death inhibitors of the malarial parasite plastid, 48 hour incubation. P. falciparum luciferase growth in erythrocytes, 48 h. Potency, µM (titrated, usually from 28.7 µM), most hits filed as inhibitors. 310,000 compounds, 5.9% hits. AID 504832, 2011
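Cell-based growth assay: transgenic P. falciparum expressing firefly luciferase, cultured in red cells within RPMI 1640 containing 0.5% w/v Albumax, 24 mM bicarbonate and gentamycin. A drop in luciferase activity indicates inhibition.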
Pf growth 96h: Primary qHTS for delayed death inhibitors of the malarial parasite plastid, 96 hour incubation | P. falciparum luciferase reporter growth, 96 h | Potency, µM (series often up to 28.7 µM), actives largely listed as inhibitors | 320,000 compounds, 6.9% hits
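Infected RBCs, 2% Hct / 0.05% parasitemia final; luciferase-reporter P. falciparum; cpd 96 h, 37 C, 5% CO2; luciferase detection reagent; luminescence.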
Lassa entry inh: qHTS for Inhibitors of binding or entry into cells for Lassa Virus; Potency, µM (highest dose often 37.9 µM), usual class: inhibitors; Lassa virus pseudotype entry inhibition, cell reporter; 300,000 compounds, 1.2% hits; AID 540256, 2011; calls by dose curve; tested in HEK293 cells; note: nearly all actives have a fitted effect of over 50% in size
Large screens that a line does not name were inactive. In the library only some 19% were active in any assay of this set; here they are far more common. Unless noted, calls come from the whole dose curve; as a rule, active = well fitted inhibition curve with a large enough effect; inconclusive = small, poorly fitted or top-dose-only effect, or another doubt; inactive = no such curve, though single readings can be large or run the other way.

O=C1Nc2cc(C(=O)N3CCC4(CC3)OCCO4)ccc2NC1CSCc1cccc(F)c1 (configuration not stated)	none (no result: Marburg entry inh, Lassa entry inh)
COc1ccc(NS(=O)(=O)c2ccc(NC(=S)NC(=O)c3ccc(Br)cc3)cc2)nn1	Pf growth 96h 12µM
Oc1ccc(-c2nc3ccccn3c2Nc2ccc3c(c2)OCCO3)cc1	Marburg entry inh inconclusive (no result: Shiga toxin inh, CHX counter, Pf growth 48h, Pf growth 96h)
Cc1nccn1CC(=O)N/N=C/c1cccc(O)c1	Marburg entry inh inconclusive
CC1=C(C(=O)O)N2C(=O)[C@@H](NC(=O)C(N)c3ccccc3)[C@H]2SC1 (some centres not stated)	none (no result: Shiga toxin inh, CHX counter, Pf growth 48h, Pf growth 96h)
Cc1ccc(NC(=S)NC(=O)c2cccs2)cc1F	Marburg entry inh inconclusive (no result: Shiga toxin inh, CHX counter, Pf growth 48h, Pf growth 96h)
Cc1ccc(NC(=O)CSc2nc3[nH]ncc3c(=O)[nH]2)cc1	none
O=C(Nc1ncc([N+](=O)[O-])s1)c1ccc2c(c1)OCO2	Marburg entry inh 1.6µM, Lassa entry inh inconclusive
O=c1[nH]c(C2CCCN(S(=O)(=O)c3ccccc3)C2)nc2c1nnn2Cc1ccccc1Br (configuration not stated)	Marburg entry inh inconclusive, Pf growth 48h inconclusive, Pf growth 96h inconclusive, Lassa entry inh inconclusive
O=C(NC(=S)Nc1ccc(S(=O)(=O)Nc2nccs2)cc1)c1ccccc1	Pf growth 96h 13µM
COc1ccccc1/C=C/C=C1\Oc2c(ccc(O)c2CN2CCN(CCO)CC2)C1=O	Shiga toxin inh active, CHX counter 32, Pf growth 96h inconclusive
COc1ccc(S(=O)(=O)N2CCCN(Cc3cccc(F)c3)CC2)cc1	Marburg entry inh inconclusive, Pf growth 96h 11.7µM, Lassa entry inh inconclusive
Cc1sc2nc(COC(=O)c3ccc(Cl)c(N)c3)[nH]c(=O)c2c1C	Pf growth 48h inconclusive (no result: Marburg entry inh, Lassa entry inh)
CC(=O)n1cc([C@@H]2C=C(C(=O)N3CCN(Cc4ccccc4)CC3)O[C@H](OCc3ccc(CO)cc3)C2)c2ccccc21	Pf growth 48h 0.93µM, Pf growth 96h 3.3µM (no result: Marburg entry inh, Lassa entry inh)
CCN(CC(=O)Nc1ccc(NC(C)=O)cc1)C(=O)Cc1ccc(S(=O)(=O)N2CCOCC2)s1	none (no result: Shiga toxin inh, CHX counter)
CSc1ccccc1NC(=O)c1cc(C)on1	none (no result: Pf growth 48h)
COc1ccc(Cn2nnc3c(=O)[nH]c(C4CCCN(C(=O)c5ccc(C)cc5)C4)nc32)cc1 (configuration not stated)	Marburg entry inh inconclusive (no result: Shiga toxin inh, CHX counter, Pf growth 48h, Pf growth 96h)
Cc1ccc(-c2nc(Nc3ccc(O)cc3)c3ccccc3n2)cc1	Marburg entry inh inconclusive, CHX counter 13.8, Lassa entry inh inconclusive (no result: Pf growth 48h)
CCN1C(=O)c2ccccc2S(=O)(=O)c2ccc(C(=O)NCc3ccc(OC)cc3)cc21	none (no result: Shiga toxin inh, CHX counter, Pf growth 48h, Pf growth 96h)
CC/C(=N/Nc1cccc(C)c1)c1cnnc(SC)n1	Marburg entry inh inconclusive, Pf growth 48h inconclusive
COc1ccc(/C(C)=N/Nc2nc3ccccc3nc2C)cc1	Shiga toxin inh 76, Marburg entry inh inconclusive, CHX counter 45, Lassa entry inh inconclusive
CC(C)CCNC(=O)C1(c2cccs2)CCOCC1	none (no result: Marburg entry inh, Lassa entry inh)
O=C(OCN1C(=O)c2ccccc2C1=O)c1cccc(OC(F)F)c1	none
COc1ccc2cc(CCNC(=O)C(C)C)c(=O)[nH]c2c1	none (no result: Marburg entry inh, Lassa entry inh)
CC(C)(C)c1ccc(/C=N/N2C(=O)CSC2=S)cc1	Marburg entry inh inconclusive, CHX counter 15.8
O=C(O)CSC1=NC(=Nc2cccc(Cl)c2)C2(CCCCC2)N1c1ccccc1	none
O=C(Nc1ccc(F)cc1F)c1ccc(COc2c(F)c(F)cc(F)c2F)o1	none
CSc1sc(C(=O)NCC2CC2)cc1S(=O)(=O)C(C)C	Pf growth 48h 2.3µM, Lassa entry inh inconclusive
CCOc1ccc(C2C(C(=O)c3ccco3)=C(O)C(=O)N2CCN2CCOCC2)cc1 (configuration not stated)	Shiga toxin inh 54, CHX counter 26 (no result: Marburg entry inh, Lassa entry inh)
CS(=O)(=O)N(CC(=O)Nc1ccccc1Sc1ccccc1)c1cccc(Br)c1	Pf growth 48h 13µM, Pf growth 96h inconclusive
O=C(NCc1ccco1)c1cnc2ccccn2c1=O	none (no result: Marburg entry inh, Lassa entry inh)
O=C(CSc1nc2ccsc2c(=O)n1Cc1ccccc1Cl)NCc1ccc(Cl)cc1	none (no result: Shiga toxin inh, Marburg entry inh, CHX counter, Pf growth 48h, Pf growth 96h)
CCC(=O)NC(=S)NNC(=O)c1ccc(O)cc1	CHX counter 23 (no result: Marburg entry inh, Lassa entry inh)
CN(C)c1ccc(/C=C/c2nc3ccccc3c(=O)[nH]2)cc1	Shiga toxin inh 39, CHX counter 34 (no result: Marburg entry inh, Lassa entry inh)
COC(=O)CC1=C(c2ccc([N+](=O)[O-])cc2)CCC1=O	none (no result: Shiga toxin inh, CHX counter, Pf growth 48h, Pf growth 96h)
CCN1C(=O)N(CC)C(=O)C2(Cc3ccccc3N3CCN(c4ccccc4)CC32)C1=O (configuration not stated)	Shiga toxin inh 70, CHX counter 36, Pf growth 48h inconclusive, Pf growth 96h inconclusive (no result: Marburg entry inh, Lassa entry inh)
CCCCN(CC)S(=O)(=O)c1ccc(C(=O)Nc2nnc(-c3cccs3)o2)cc1	Marburg entry inh 8.9µM, Lassa entry inh inconclusive (no result: Pf growth 48h)
Cc1cc(C)cc(N(C(C)C(=O)NCCC2=CCCCC2)S(C)(=O)=O)c1 (configuration not stated)	Pf growth 96h inconclusive (no result: Pf growth 48h)
COC(=O)n1c(=O)oc2ccccc21	none
COc1cccc(Nc2ncnc3nc[nH]c23)c1	Shiga toxin inh 50, CHX counter 16, Pf growth 96h inconclusive (no result: Marburg entry inh, Lassa entry inh)
O=C(c1cc(-c2ccncc2)nc2ccccc12)N1CCN(c2ccc(N3CCOCC3)nn2)CC1	Marburg entry inh 15µM, Pf growth 48h 12µM, Pf growth 96h inconclusive
COc1ccc(C2CC(c3ccccc3)=NN2C(=O)c2cccs2)cc1 (configuration not stated)	Shiga toxin inh 75, Marburg entry inh inconclusive, CHX counter 73, Pf growth 48h inconclusive, Pf growth 96h inconclusive
O=C(O)C1CCCCC1C(=O)NCc1ccc2c(c1)OCO2 (configuration not stated)	Pf growth 96h inconclusive
CC(C)C(=O)N1CCC(CN=Cc2c(O)n(C3CCCCC3)c(=O)n(C3CCCCC3)c2=O)CC1	Marburg entry inh inconclusive, Pf growth 48h 1.5µM, Lassa entry inh 14µM
N#Cc1cc(C#N)c(N2CCN(c3cccc(Cl)n3)CC2)nc1N	Shiga toxin inh 89, Marburg entry inh inconclusive, CHX counter 67, Pf growth 48h 3.7µM, Pf growth 96h 1.7µM
Cc1c(C)n(CCCN(C)C)c2ncnc(Nc3ccccc3)c12	none (no result: Marburg entry inh, Lassa entry inh)
O=C1CCCC1C(=O)Nc1ccc2ccccc2c1 (configuration not stated)	Shiga toxin inh 45.1, CHX counter 17.1 (no result: Marburg entry inh, Lassa entry inh)
Cc1cccc(OC(=O)NCCOC(=O)N(O)c2ccc(Cl)cc2)c1	Pf growth 96h 7.38µM
CCCCOC(=O)c1cc(=O)[nH]c(=O)[nH]1	Pf growth 96h inconclusive (no result: Marburg entry inh, Lassa entry inh)
CC(/C=N/NC(=O)CSc1nc(C)cc(C)n1)=C\c1ccccc1	Pf growth 96h inconclusive
CS(=O)(=O)N1N=C(c2cccs2)CC1c1ccc(Cl)o1 (configuration not stated)	Shiga toxin inh 66, CHX counter 36 (no result: Marburg entry inh, Lassa entry inh)
CC(=O)N/C(=N/c1nc(C)cc(C)n1)Nc1ccc(NC(C)=O)cc1	Pf growth 48h inconclusive, Pf growth 96h 9.3µM
Cc1ccccc1NC(=O)c1cccc(C(=O)Nc2ccccc2C)n1	none
CCc1c(C)nc2ncnn2c1N1CCC(C(=O)Nc2ccccc2)CC1	Pf growth 48h inconclusive
